Shown is part of a subset that was picked to be rich in hits.
Dicer processing – inhibitors of Dicer pre-microRNA processing, primary screen, biochemical, cat-ELCCA, chemiluminescence; Endoribonuclease Dicer (Homo sapiens), Q9UPY3; cat-ELCCA pre-miR-21 Dicer processing; active compounds read high; z-score at 25 µM; 47,000 tested, 6% active; AID 1347074, 2019; in the data active means z-score above about 3, passing the limit was not always enough;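 further: plate controls were vehicle for no effect and no enzyme for full effect; higher signal means more uncleaved substrate so more Dicer inhibition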
* marks the source's active call; other numbers are inactive results.

SMILES | Dicer processing
Nc1cc(C(F)(F)F)ccc1N1CCCCC1 | -0.13
CCOC(=O)c1cnc2c(c(C)nn2C)c1Sc1ccc(Cl)cc1 | -5.4
Cc1cc(C2=CSC3=NCCCN23)ccc1Cl | -0.65
Clc1cccc(Nc2nc3ccccc3s2)c1 | 0.39
NNC(=O)c1[nH]c2ccc([N+](=O)[O-])cc2c1-c1ccccc1 | -1.7
O=C1CCCN=C(Nc2cccc(F)c2)S1 | 0.57
Cc1ccsc1CNC(=O)Nc1ccc(OCc2ccccc2)cc1 | 2.7
N#Cc1cnc(Sc2nnc(-c3ccncc3)o2)nc1N | -1.7
Cc1ccc(C)c(NC(=O)/C=C/C(=O)O)c1 | 2.8
CC(C)c1nnc(NCC(C)(C)C)s1 | -0.25
CC1=C(C(=O)OCC2CCCO2)C(c2ccccc2F)C2=C(CC(C)(C)CC2=O)N1 (configuration not stated) | 4.7*
COc1ccccc1OCc1nc(-c2ccc(Cl)cc2)no1 | 0.24
FC(F)(F)C1=CC(c2ccc(Br)cc2)=NCCN1 | 3.6*
CCc1ccc(NC2CC(=O)N(c3ccc(C)cc3Br)C2=O)cc1 (configuration not stated) | 3.3*
COc1ccc(Cc2nnc(SCC3CC3)n2-c2ccc(F)cc2)cc1OC | 1
O=S1(=O)C=Cc2ccc(NC(=S)Nc3ccccc3C(F)(F)F)cc21 | -1.9
COc1c(Br)cc([N+](=O)[O-])c(OC)c1C(=O)NC(=O)Nc1cc(C(F)(F)F)cc(C(F)(F)F)c1 | 4.2*
c1cc(CN2CCN(Cc3ccncc3)CC2)ccn1 | 11
CCOC(=O)c1cnn2c1nc(Sc1ccc(C)cc1)c1ccccc12 | 2.3
CSc1ccccc1NC(=O)c1cnn2c1NC(c1cccs1)CC2C(F)(F)F (configuration not stated) | 2.1
CCCc1nn(C)c(C(N)=O)c1[N+](=O)[O-] | 5.5*
CCOC(=O)c1c(NC(=S)Nc2ccccc2)sc2c1CCCC2 | -0.38
CSc1nnc(SCc2cc(=O)oc3cc(O)ccc23)s1 | -0.67
CCCCCCCNC(=O)Cn1cnc2c1c(=O)n(C)c(=O)n2C | 4*
COc1ccc(CNc2nc3ccccc3n2C)cc1OC | 1.8
SMILES | Dicer processing
CC(=O)CCCNc1nc(-c2ccc(Cl)cc2)cs1 | 6.7*
O=C(Nc1ccccc1)Nc1nc(-c2ccc(F)c(F)c2)cs1 | 2.3
CCOC(=O)CSc1n[nH]c(-c2ccncc2)n1 | 2
COc1ccc(C2C(C(=O)O)c3ccccc3C(=O)N2Cc2ccc(F)cc2)cc1 (configuration not stated) | 2.7
O=C(CSc1nc(-c2ccco2)cc(C(F)(F)F)n1)NC1CCCCC1 | -0.68
C=CCOc1ccc(C2CC(=O)Nc3nc(N)[nH]c(=O)c32)cc1 (configuration not stated) | -0.85
CCOC(=O)CN1C(=O)C(O)(CC(=O)c2ccc(C)o2)c2ccccc21 (configuration not stated) | -0.56
COc1ccc2c(c1)NC(c1ccc(F)cc1)c1cccn1-2 (configuration not stated) | -1.5
CC(C)(C)c1ccc(C(=O)Nc2cnc3sc4ccccc4n3c2=O)cc1 | -0.63
COc1ccc(N2CCN(c3oc(COc4ccc(F)cc4)nc3C#N)CC2)cc1 | -0.86
O=C(O)CCSc1nc2ccccc2[nH]1 | -1.6
Cc1cc(Cl)ccc1NC(=S)N(C)N | 1.3
c1ccc2c(c1)N=C(NNC1=Nc3ccccc3SC1)CS2 | 3.8*
CN1CCc2nc3sc(C(=O)Nc4ccc(F)cc4)c(N)c3cc2C1 | -1.5
Cc1cc(/C=C2\N=COC2=O)ccc1C(F)(F)F | 4.1*
COc1ccc(/C=C/c2nn3c(COc4ccccc4)nnc3s2)cc1 | -1.5
O=c1nc(Nc2ccccc2)oc2ccccc12 | 3.8*
COc1ccc(C2Oc3ccccc3C3CC(c4cccnc4)=NN32)cc1 (configuration not stated) | 1.9
CSc1ccccc1NC1=NS(=O)(=O)c2ccccc21 | -0.02
c1ccc(-c2csc(Cc3c[nH]c4ccccc34)n2)cc1 | 1.2
COC(=O)COc1ccc2c(=O)c(Oc3cc(C)cc(C)c3)c(C(F)(F)F)oc2c1 | -0.48
C/C=C(\C)C(=O)Nc1ccccc1CC1c2ccccc2CCN1C (configuration not stated) | -1.1
COc1ccc(S(=O)(=O)Nc2ccc(N3CCOCC3)cc2)cc1 | -0.27
Cc1nn2c3c(cnc2c1-c1ccc(F)cc1)C(=O)CC(c1ccco1)C3 (configuration not stated) | 1
Cc1ccc(Nc2nc3ccccc3s2)c(C)c1 | 0.88
SMILES | Dicer processing
Cc1cc(N2CCN(CCO)CC2)n2c(nc3ccccc32)c1C#N | 5.3*
N#Cc1c(=O)c2ccccc2n2ccccc12 | -1.8
CC1CCCC(N2CCN(Cc3ccc(Cl)cc3)CC2)C1 (configuration not stated) | 0.84
Cc1ccc(S(=O)(=O)Nc2nc3ccc(N)cc3s2)cc1 | 8*
CCN(CC)c1ncc2c(=S)[nH]c(=S)[nH]c2n1 | -0.96
Cn1ccnc1SCC(=O)Nc1ccccc1 | 0.15
C=CCN1C(=O)SC(CC(=O)O)C1=O (configuration not stated) | -0.77
O=c1cc(-c2ccccc2)nc2cc(-c3cccs3)[nH]n12 | 3.1*
O=C(CSc1nnnn1-c1ccccc1)Nc1nsc(-c2ccc(Cl)cc2)n1 | 2.4
N#CC1=C(N)NC(=S)C(C(N)=O)C1c1ccccc1 (configuration not stated) | -4.2
COC(=O)c1c(NS(=O)(=O)c2ccc(OC)c(OC)c2)sc2c1CCCC2 | -0.23
O=CN(O)CCCP(=O)(O)O | 0.67
O=c1c(-c2ccc3c(c2)OCCO3)coc2cc(O[C@@H]3O[C@@H](CO)[C@H](O)[C@@H](O)[C@@H]3O)ccc12 | 1.1
CCC1(c2cccc(OC)c2)CCCCN(C)C1=O (configuration not stated) | -0.48
CCOC(=O)c1cnc2cc(Cl)c(F)cc2c1OCC | 1.9
COC(=O)C1=C(C)NC2=C(C(=O)CC(C)(C)C2)C1c1ccc(OC)c(Br)c1 (configuration not stated) | 1.2
O=C1c2oc3ccc(Br)cc3c(=O)c2C(c2cccc(O)c2)N1Cc1ccc(F)cc1 (configuration not stated) | -0.16
CCc1nnc(NC(=O)c2cc(Br)ccc2Cl)s1 | 0.34
OC(CNCCNc1ccc(C(F)(F)F)cn1)Cn1ccc2ccccc21 (configuration not stated) | -0.59
Cc1onc(-c2ccccc2Cl)c1C(=O)OCC(=O)c1ccc(Br)cc1 | 3.9*
c1ccc2[nH]c(CCCc3nc4ccccc4[nH]3)nc2c1 | 2.5
COc1cc(N(C)C)c(OC)cc1/C=C(\C#N)c1ccc([N+](=O)[O-])cc1 | -1.1
O=C(O)CCCN1Cc2ccccc2C1 | 1.3
Cc1ccc(CNCc2ccc3c(c2)OCO3)cc1 | 0.29
Cc1ccc(C(=O)COC(=O)c2cccc(N3C(=O)c4c(C)nc5ccccc5c4C3=O)c2)cc1 | 0.43
SMILES | Dicer processing
O=C(Nc1cccc(C(F)(F)F)c1)c1c(O)c2cccc3c2n(c1=O)CCC3 | 1.6
CNC(=S)N/N=C/c1ccccc1Cl | -0.61
c1coc(CNc2nc3ccccc3n2CCN2CCCCC2)c1 | 6.1*
COc1cc2c(cc1OC)C1=C(C#N)CN(CCc3ccccc3)CN1CC2 | 1.1
COc1c(Br)cc([N+](=O)[O-])c(OC)c1C(=O)NC(=O)Nc1c(Cl)cc([N+](=O)[O-])cc1Cl | 1.1
Cc1ccc(NC(=O)NN2CC(=O)N(c3ccc(Cl)cc3)CC2=O)cc1 | 1.7
Cc1ccc(NC(=O)NN2CC(=O)N(c3ccccc3F)CC2=O)cc1 | 4.8*
